# Reference: PubChem BioAssay
# Inconclusive results are not listed. Calls of active or inactive are those of the source. Rule as the data show it, unless noted: active = inhibition above about 30%; inactive = the rest.
# How the values were obtained:
# [1] = Her2 expression decrease, cell viability multiplex – SKBR3 breast tumor cells, AlphaScreen, ATP viability, primary screen (AID 461;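 active = Her2 level under about 52% in both replicate screens, with viability over 70% of control, limit read from the data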;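 as to Her2 level: lower value means less Her2 protein in the cells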;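 as to viability: percent of carrier control wells set as 100% viability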); conditions: SKBR3 Her2 protein level, 18-24 h, measured here: SKBR3 viability, ATP luminescence, at 10 µM
# [2] = biological target: Receptor tyrosine-protein kinase erbB-2 (Homo sapiens) (UniProt P04626); experiment: as above; conditions: 18-24 h, at 10 µM, stronger effect = lower value
# [3] = reduced viability of SK-BR-3 breast cancer cells – cell-based, 24 h, human, pilot screen (AID 572;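 active = viability at or below 10% of carrier control in both of two separate runs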;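 also: compound exposure lasted between 18 and 24 h rather than exactly 24 h; 100% = carrier-treated control wells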); conditions: SK-BR-3 viability, CellTiter-Glo luminescence, at 10 µM, stronger effect = lower value
# [4] = HUVEC growth inhibition – cell-based, human, primary screen (AID 575;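 active = viability at or below 30% in both replicate assays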;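 also: 100% = median of untreated cell wells with 0.1% DMSO on each plate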); conditions: HUVEC proliferation, CellTiter-Glo luminescence, 72 h; at 10 µM; stronger effect = lower value
# [5] = H69AR cell proliferation blockers – human, duplicate replicates, primary screen (AID 580;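 active = viability at or under a set limit in both replicates, limit being median viability minus 3 SD, cut at about 48% in these data, passing the limit was not always enough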;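 also: 100% = mean luminescence of untreated wells and 0% = no signal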); conditions: H69AR lung tumor cells viability, ATP luminescence, 72 h; at 10 µM; stronger effect = lower value
# [6] = MRP1 drug-resistance reversers in H69AR cells – cell-based, doxorubicin co-treatment, pilot screen (AID 601;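 active = viability loss from added drug above about 55%, and viability with drug at most 40%, in both replicates, limit read from the data, passing the limit was not always enough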); conditions: CellTiter-Glo, 72 h, at 10 µM; for differential viability (reversal): stronger effect = higher value
# [7] = yeast transport mutant growth inhibition pilot in 384-well plates, post-Golgi transport modulator project (AID 636; in the data active = inhibition above about 31%); conditions: absorbance 615 nm, about 18 h, stronger effect = higher value
# [8] = growth suppression of yeast trafficking mutant, preliminary HTS, modulators of trafficking downstream of Golgi apparatus project, 1536-format plate, OD 615 nm (AID 637); conditions: yeast transport mutant growth, absorbance 615 nm, 18 h; stronger effect = higher value
# [9] = S. cerevisiae growth inhibition in permissive medium (OD615), pilot counter-assay for S. cerevisiae lifespan shortening project, permissive growth control (AID 705;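 active = growth inhibition above 25% in both replicates, a cutoff set 3 SD above the mean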); conditions: OD615, 24 h, at 10 µM, stronger effect = higher value
# [10] = S. cerevisiae growth inhibition in restrictive medium, OD615, pilot screen, restrictive growth control, yeast lifespan reduction project (AID 706;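 active = growth inhibition above a set limit, 3 SD over mean compound inhibition, in both replicates, cut at about 43% in these data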;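 also: modified DeaD lifespan yeast strain shifted to restrictive glucose medium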); conditions: OD615, 48 h, at 10 µM, stronger effect = higher value
# [11] = doxorubicin toxicity protection in MRP-1 cells – H69AR cells, CellTiter-Glo, duplicate, MRP-1 activator project, pilot screen (AID 807;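 active = viability increase at or above a cutoff of the median across tested compounds plus 3 SD, cut at about 8.5% in these data, passing the limit was not always enough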;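 also: compound pretreatment 18-22 h then 72 h combined with doxorubicin; 0% = doxorubicin alone and 100% = vehicle without doxorubicin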); conditions: H69AR viability with doxorubicin, CellTiter-Glo luminescence; at 10 µM; stronger effect = higher value
# [12] = viability of PTEN-null HCT116 cells – cell-based, HCT116 clonal line, CellTiter-Glo, pilot screen (AID 824;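 active = viability at or below 27.92% in each of two runs, the all-compound median minus 4 SD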;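 also: 0% = 20 µM Hyamine control and 100% = vehicle cell control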); conditions: HCT116 PTEN-deleted viability, 60 h, at 10 µM, stronger effect = lower value
# [13] = RAM pathway blockade in budding yeast – dse1pr::URA3 reporter, 5-FOA selection, pilot screen (AID 869;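 active = inhibition over a set limit, the all-compound mean plus 3 SD, in both replicate runs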;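 also: 0% = DMSO wells with no growth and 100% = 10 µM 1-NA-PP1 with full growth; RAM network block rescues cells from 5-FOA so hits raise OD615 growth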); conditions: S. cerevisiae dse1pr::URA3 5-FOA growth, OD615, 2 d; at 10 µM; stronger effect = higher value; strain carries analog-sensitive mutant Cbk1 kinase
# [14] = RAM signaling pathway blockade in yeast – S. cerevisiae, Pdr1DBD-CYC8 efflux-inhibited sensitized strain, primary screen (AID 1298;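 active = RAM network inhibition above 8.4% in each of two replicates, 3 SD over the compound average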;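 also: 0% = DMSO untreated cells without growth and 100% = 10 µM 1-NA-PP1 full growth; higher means more yeast growth rescued from 5-FOA killing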); conditions: S. cerevisiae cbk1-as DSE1-URA3 strain, 5-FOA growth OD615, 2 d; at 50 µM; stronger effect = higher value
# [15] = viability of HCT116 without oncogenic beta-catenin – human colon tumor cells, pilot screen (AID 823;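 active = cell viability at or below a set limit in both duplicate runs, the limit being the all-compound median minus 4 SD, cut at about 23% in these data, passing the limit was not always enough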;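 also: 0% = wells killed by 20 µM Hyamine and 100% = untreated DMSO cell wells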); conditions: HCT116 beta-catenin knockout viability, CellTiter-Glo, 60 h; at 10 µM; stronger effect = lower value
# [16] = H69AR cells + 2 uM doxorubicin, measured here: viability with 2 uM doxorubicin, stronger effect = lower value
# [17] = H69AR cells, compound alone cytotoxicity
# Receptor tyrosine-protein kinase erbB-2 (Homo sapiens), sequence (P04626 whole entry, looked up): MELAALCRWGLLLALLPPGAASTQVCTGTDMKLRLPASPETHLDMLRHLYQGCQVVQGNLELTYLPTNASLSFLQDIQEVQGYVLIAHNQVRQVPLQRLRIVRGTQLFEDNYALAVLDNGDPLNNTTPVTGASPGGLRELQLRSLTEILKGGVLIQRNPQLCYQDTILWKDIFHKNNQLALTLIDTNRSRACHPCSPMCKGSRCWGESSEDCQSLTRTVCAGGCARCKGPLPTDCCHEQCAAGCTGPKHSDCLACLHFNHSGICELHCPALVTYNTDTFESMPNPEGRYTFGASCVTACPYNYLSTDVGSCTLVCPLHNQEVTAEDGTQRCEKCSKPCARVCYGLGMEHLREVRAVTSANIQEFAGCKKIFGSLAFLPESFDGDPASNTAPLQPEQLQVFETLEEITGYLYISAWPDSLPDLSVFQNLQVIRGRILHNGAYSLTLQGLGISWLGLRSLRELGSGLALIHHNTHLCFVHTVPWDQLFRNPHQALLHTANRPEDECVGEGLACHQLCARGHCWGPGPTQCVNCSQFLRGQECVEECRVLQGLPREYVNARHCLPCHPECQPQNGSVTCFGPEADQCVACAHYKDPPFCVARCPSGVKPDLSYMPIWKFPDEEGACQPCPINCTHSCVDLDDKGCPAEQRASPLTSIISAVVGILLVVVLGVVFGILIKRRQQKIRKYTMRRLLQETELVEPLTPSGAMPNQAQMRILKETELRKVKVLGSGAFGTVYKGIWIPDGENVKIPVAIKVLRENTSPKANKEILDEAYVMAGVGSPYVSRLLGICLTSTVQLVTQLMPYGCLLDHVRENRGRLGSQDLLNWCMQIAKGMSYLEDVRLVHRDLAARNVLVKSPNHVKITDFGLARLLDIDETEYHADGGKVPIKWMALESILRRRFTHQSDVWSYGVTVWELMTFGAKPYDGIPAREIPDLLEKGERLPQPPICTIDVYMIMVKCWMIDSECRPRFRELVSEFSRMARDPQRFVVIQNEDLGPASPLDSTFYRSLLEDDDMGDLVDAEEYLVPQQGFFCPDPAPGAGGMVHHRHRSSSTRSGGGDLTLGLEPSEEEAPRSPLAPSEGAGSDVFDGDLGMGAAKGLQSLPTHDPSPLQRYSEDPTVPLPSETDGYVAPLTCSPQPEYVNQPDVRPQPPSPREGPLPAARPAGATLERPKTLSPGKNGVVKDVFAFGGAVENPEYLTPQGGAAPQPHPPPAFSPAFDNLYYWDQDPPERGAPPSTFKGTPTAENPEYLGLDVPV
SMILES,viability [1],Her2 level [2],viability [3],viability [4],viability [5],differential viability (reversal) ([6]; H69AR cells + 2 uM doxorubicin),"viability [6, 16]","viability [6, 17]",inhibition [7],inhibition [8],growth inhibition [9],growth inhibition [10],viability increase [11],viability [12],inhibition [13],RAM network inhibition [14],viability [15]
CCOC(=O)c1cc2c(=O)n3ccccc3nc2n(CCCOC)c1=NC(=O)C(C)(C)C,91%,92% (inactive),91% (inactive),105% (inactive),83.7% (inactive),23.1% (inactive),60.6%,83.7%,-7.4% (inactive),-3.17% (inactive),-11% (inactive),7.96% (inactive),-2.09% (inactive),91.4% (inactive),2.98% (inactive),2.11% (inactive),
Cc1ccc(S(=O)(=O)C(C#N)c2nc3ccccc3nc2N2CCCCC2)cc1 (centres undefined),124%,99.5% (inactive),124% (inactive),71.6% (inactive),92% (inactive),-2.64% (inactive),94.7%,92%,-6.13% (inactive),3.65% (inactive),-26.9% (inactive),6.8% (inactive),-3.74% (inactive),,2.7% (inactive),5.83% (inactive),93.8% (inactive)
COC(=O)C1(C(F)(F)F)N=C2Sc3ccccc3N2C(N2CCOCC2)=N1 (centres undefined),91%,89% (inactive),91% (inactive),81.5% (inactive),92.5% (inactive),-0.935% (inactive),93.4%,92.5%,-5.73% (inactive),5.17% (inactive),-9.31% (inactive),-10% (inactive),-1.24% (inactive),53.8% (inactive),1.03% (inactive),2.93% (inactive),
O=C(c1cnccn1)N(c1ccccc1)C1(C(=O)NC2CCCC2)CCCCC1,118%,106% (inactive),118% (inactive),96% (inactive),99.1% (inactive),-2.94% (inactive),102%,99.1%,-8.77% (inactive),-1.75% (inactive),-9.55% (inactive),-12.1% (inactive),-1.49% (inactive),96% (inactive),1.56% (inactive),3.39% (inactive),
COc1ccc(C(C(=O)NC2CCCCC2)N2CCC3(CC2)OCCO3)cc1 (centres undefined),86%,98% (inactive),86% (inactive),114% (inactive),100% (inactive),6.97% (inactive),93.5%,100%,-7.81% (inactive),5.71% (inactive),-7.27% (inactive),-6.88% (inactive),-2.42% (inactive),88.8% (inactive),2.62% (inactive),2.77% (inactive),
Cc1ccc(Cn2c(CN3CCOCC3)nc3c2c(=O)n(C)c(=O)n3C)cc1,80.5%,89.5% (inactive),80.5% (inactive),90.5% (inactive),102% (inactive),2.54% (inactive),99.6%,102%,-5.14% (inactive),0% (inactive),-18% (inactive),-8.04% (inactive),-4.67% (inactive),,2.71% (inactive),2.86% (inactive),92.4% (inactive)
O=C(CCNS(=O)(=O)c1cccc2nsnc12)Nc1ccc2c(c1)OCCO2,90.5%,96% (inactive),90.5% (inactive),88.7% (inactive),101% (inactive),12.9% (inactive),88.5%,101%,-7.95% (inactive),-1.11% (inactive),-7.75% (inactive),-0.065% (inactive),-3.8% (inactive),98.9% (inactive),2.37% (inactive),4.76% (inactive),
CSc1ccccc1NC(=O)C1CCCO1 (centres undefined),97.5%,110% (inactive),97.5% (inactive),102% (inactive),93.9% (inactive),-0.325% (inactive),94.2%,93.9%,1.73% (inactive),-6.03% (inactive),-8.35% (inactive),-0.95% (inactive),-2.61% (inactive),98.6% (inactive),0.11% (inactive),2.42% (inactive),
O=C(CSC1=NCCS1)NCc1ccco1,84%,108% (inactive),84% (inactive),80.6% (inactive),90.1% (inactive),1.28% (inactive),88.8%,90.1%,-0.54% (inactive),26.5% (inactive),6.88% (inactive),47.7% (active),-3.56% (inactive),100% (inactive),2.73% (inactive),3.89% (inactive),
